This is part of a sample that, as a whole, favours compounds with a hit. Of some 79,000 tested, about 15% had one in any assay. Active and inactive are the calls of the source. No stated cut-off is given here; in the data, active means growth inhibition above about 70%; inactive means the rest.
Key:
[1] = NCI Yeast Anticancer Drug Screen. Data for the rad52 strain (AID 147);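 further: 0% = growth of vehicle-treated control cultures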; details: S. cerevisiae rad52 mutant growth inhibition, stronger effect = higher value
In short: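 Genetically altered yeast (DNA damage repair defect) treated with compound; inhibition calculated relative to vehicle.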

[2] = NCI Yeast Anticancer Drug Screen. Data for the wt1 strain (AID 149);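 further: 0% = growth of vehicle-treated wt1 cultures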; details: S. cerevisiae wt1 strain (SPY 50644) growth inhibition, stronger effect = higher value
In short: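 Yeast wt1 strain exposed to compounds; growth inhibition measured relative to vehicle-treated controls.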

[3] = NCI Yeast Anticancer Drug Screen. Data for the rad50EPP+ strain (AID 151);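 further: 0% = growth of vehicle-treated control cultures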; details: S. cerevisiae rad50 mutant strain, stronger effect = higher value
In short: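 Strain rad50EPP+; compound exposure; % growth inhibition vs vehicle.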

[4] = NCI Yeast Anticancer Drug Screen. Data for the mgt1 strain (AID 153); details: S. cerevisiae mgt1 mutant growth inhibition, stronger effect = higher value
In short: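 Read-out: yeast growth inhibition vs vehicle control. Strain mgt1, drawn from a panel altered in DNA damage repair or cell cycle control.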

[5] = NCI Yeast Anticancer Drug Screen. Data for the rad50 strain (AID 155);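 further: 0% = growth of vehicle-only cultures of the same strain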; details: S. cerevisiae rad50 strain growth inhibition, stronger effect = higher value
In short: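 Yeast carrying a defined DNA repair defect were exposed to test compounds, and growth was compared with vehicle-treated controls to give percent inhibition.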

[6] = NCI Yeast Anticancer Drug Screen. Data for the mec2-1 strain (AID 157); details: S. cerevisiae mec2-1 strain, stronger effect = higher value
In short: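 Cells of the genetically defined mec2-1 yeast strain are incubated with test compound. Inhibition of growth is calculated against vehicle-treated controls.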

[7] = NCI Yeast Anticancer Drug Screen. Data for the rad14 strain (AID 159);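 further: 0% = growth of vehicle-treated control cultures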; details: S. cerevisiae rad14 strain growth inhibition, stronger effect = higher value
In short: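 Yeast cells carrying a defined DNA-repair defect were exposed to compounds, and growth inhibition was calculated relative to vehicle-treated control cultures.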

[8] = NCI Yeast Anticancer Drug Screen. Data for the sgs1 mgt1 strain (AID 161);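 further: 0% = growth of cultures given vehicle only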; details: S. cerevisiae sgs1 mgt1 strain, stronger effect = higher value
In short: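 Test agents were incubated with a DNA-repair-mutant yeast strain. Growth was then read and compared against vehicle-treated controls.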

[9] = NCI Yeast Anticancer Drug Screen. Data for the CLN2oe strain (AID 163);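 further: 0% = growth of vehicle-only control cultures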; details: S. cerevisiae CLN2oe strain, stronger effect = higher value
In short: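 Strain altered in cell-cycle control, incubated with compound; growth compared to solvent-treated controls.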

[10] = NCI Yeast Anticancer Drug Screen. Data for the cln2 rad14 strain (AID 165);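 further: 0% = growth equal to vehicle treated cultures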; details: S. cerevisiae cln2 rad14 strain, stronger effect = higher value
In short: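 The screen exposed genetically defined yeast (cln2 rad14) to test compounds and scored growth inhibition relative to vehicle-treated controls.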

[11] = NCI Yeast Anticancer Drug Screen. Data for the bub3 strain (AID 167); details: S. cerevisiae bub3 mutant strain, stronger effect = higher value
In short: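 Compounds were applied to a genetically altered yeast strain carrying a cell-cycle control defect. Growth inhibition was scored against vehicle-treated controls.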

[12] = NCI Yeast Anticancer Drug Screen. Data for the wt2 strain (AID 169);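 further: 0% = growth of vehicle-treated yeast cultures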; details: S. cerevisiae wt2 strain growth inhibition, stronger effect = higher value
In short: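 Steps: yeast strain treated with compound; growth recorded; inhibition calculated relative to cultures given vehicle alone.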

[13] = NCI Yeast Anticancer Drug Screen. Data for the mlh1 strain (AID 171);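 further: 0% = growth of vehicle-treated control cultures of the same strain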; details: S. cerevisiae mlh1 strain growth inhibition, stronger effect = higher value
In short: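 Yeast screen: mutant strain plus compound, growth scored against vehicle control wells.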

[14] = NCI Yeast Anticancer Drug Screen. Data for the sgs1 strain (AID 173);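 further: 0% = growth of vehicle-only control cultures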; details: S. cerevisiae sgs1 mutant, stronger effect = higher value
In short: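 Inhibition of yeast growth served as the measure. The mutant strain was treated with each compound, and growth was normalised to cultures receiving vehicle alone.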

[15] = NCI Yeast Anticancer Drug Screen. Data for the mlh1 rad18 strain (AID 175); details: S. cerevisiae mlh1 rad18 strain growth inhibition, stronger effect = higher value
In short: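 Compound-treated yeast growth, normalised to vehicle controls. Strain bears defined DNA repair mutations.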

[16] = NCI Yeast Anticancer Drug Screen. Data for the rad18 strain (AID 177); details: S. cerevisiae rad18 mutant growth inhibition, stronger effect = higher value
In short: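 Inhibition values reflect reduced yeast growth compared with vehicle-treated controls, using a strain engineered with a DNA damage repair defect.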

[17] = at 5.0 µM (retest, dose inferred, filed as 0.5)
[18] = at 50.0 µM (retest, dose inferred, filed as 5.0)

Measured: growth inhibition

CCCCCCCCCCCC1N=C(N)NC(CCCO)=C1C(=O)OC (stereo unspecified)
active: [1]; at 3.7 µM 99% | [1]; at 11.0 µM 99% | [1]; at 33.0 µM 99% | [1]; at 100.0 µM 99% | [2]; at 3.7 µM 99% | [2]; at 11.0 µM 99% | [2]; at 33.0 µM 99% | [2]; at 100.0 µM 99% | [3]; at 3.7 µM 81% | [3]; at 11.0 µM 99% | [3]; at 33.0 µM 99% | [3]; at 100.0 µM 98% | [4]; at 3.7 µM 99% | [4]; at 11.0 µM 100% | [4]; at 33.0 µM 99% | [4]; at 100.0 µM 99% | [5]; at 3.7 µM 99% | [5]; at 11.0 µM 99% | [5]; at 33.0 µM 99% | [5]; [18] 100% | [5]; at 50.0 µM 89.2% | [5]; at 100.0 µM 99% | [6]; at 3.7 µM 99% | [6]; at 11.0 µM 99% | [6]; at 33.0 µM 99% | [6]; [18] 99% | [6]; at 50.0 µM 91.8% | [6]; at 100.0 µM 99% | [7]; at 1.2 µM 72% | [7]; at 3.7 µM 99% | [7]; at 11.0 µM 99% | [7]; at 33.0 µM 99% | [7]; at 100.0 µM 99% | [8]; [18] 99% | [8]; at 50.0 µM 88.4% | [9]; at 3.7 µM 99% | [9]; at 11.0 µM 99% | [9]; at 33.0 µM 99% | [9]; at 100.0 µM 99% | [10]; [18] 100% | [10]; at 50.0 µM 90.8% | [11]; at 3.7 µM 99% | [11]; at 11.0 µM 99% | [11]; at 33.0 µM 98% | [11]; [18] 99% | [11]; at 50.0 µM 91.5% | [11]; at 100.0 µM 98% | [12]; at 3.7 µM 99% | [12]; at 11.0 µM 99% | [12]; at 33.0 µM 99% | [12]; at 100.0 µM 99% | [13]; at 3.7 µM 99% | [13]; at 11.0 µM 99% | [13]; at 33.0 µM 99% | [13]; at 100.0 µM 98% | [14]; at 3.7 µM 99% | [14]; at 11.0 µM 99% | [14]; at 33.0 µM 99% | [14]; at 100.0 µM 99% | [15]; [18] 99% | [15]; at 50.0 µM 85.5% | [16]; at 3.7 µM 99% | [16]; at 11.0 µM 99% | [16]; at 33.0 µM 99% | [16]; at 100.0 µM 98%
inactive: [1]; at 1.2 µM 5% | [2]; at 1.2 µM 15% | [3]; at 1.2 µM 32% | [4]; at 1.2 µM 46% | [5]; at 1.2 µM 28% | [5]; [17] 28% | [6]; at 1.2 µM 12% | [6]; [17] 7% | [8]; [17] 65% | [9]; at 1.2 µM 16% | [10]; [17] 21% | [11]; at 1.2 µM 11% | [11]; [17] 6% | [12]; at 1.2 µM 16% | [13]; at 1.2 µM 6% | [14]; at 1.2 µM 48% | [15]; [17] 53% | [16]; at 1.2 µM 67%

O=C1C=C(Cl)C(=O)C(c2ccc(Cl)cc2)=C1
inactive: [1]; at 1.2 µM -33% | [1]; at 3.7 µM -7% | [1]; at 11.0 µM 11% | [2]; at 1.2 µM 1% | [2]; at 3.7 µM 5% | [2]; at 11.0 µM 21% | [3]; at 1.2 µM 40% | [3]; at 3.7 µM 49% | [4]; at 1.2 µM 2% | [4]; at 3.7 µM 39% | [5]; at 1.2 µM -4% | [5]; at 3.7 µM -1% | [5]; [17] 21% | [5]; at 11.0 µM 44% | [6]; at 1.2 µM 0% | [6]; at 3.7 µM 34% | [6]; [17] 21% | [6]; at 11.0 µM 67% | [7]; at 1.2 µM 11% | [7]; at 3.7 µM 23% | [7]; at 11.0 µM 42% | [8]; [17] 17% | [9]; at 1.2 µM 31% | [9]; at 3.7 µM 32% | [9]; at 11.0 µM 69% | [10]; [17] 24% | [11]; at 1.2 µM 5% | [11]; at 3.7 µM 20% | [11]; [17] 6% | [11]; at 11.0 µM 62% | [12]; at 1.2 µM -27% | [12]; at 3.7 µM -9% | [12]; at 11.0 µM 13% | [13]; at 1.2 µM 34% | [13]; at 3.7 µM 61% | [14]; at 1.2 µM 18% | [14]; at 3.7 µM 37% | [14]; at 11.0 µM 66% | [15]; [17] 39% | [16]; at 1.2 µM 16% | [16]; at 3.7 µM -4% | [16]; at 11.0 µM 53%
active: [1]; at 33.0 µM 98% | [1]; at 100.0 µM 96% | [2]; at 33.0 µM 97% | [2]; at 100.0 µM 97% | [3]; at 11.0 µM 83% | [3]; at 33.0 µM 98% | [3]; at 100.0 µM 96% | [4]; at 11.0 µM 82% | [4]; at 33.0 µM 98% | [4]; at 100.0 µM 97% | [5]; at 33.0 µM 97% | [5]; [18] 97% | [5]; at 50.0 µM 91.5% | [5]; at 100.0 µM 97% | [6]; at 33.0 µM 98% | [6]; [18] 99% | [6]; at 50.0 µM 92.5% | [6]; at 100.0 µM 97% | [7]; at 33.0 µM 95% | [7]; at 100.0 µM 96% | [8]; [18] 95% | [8]; at 50.0 µM 93.5% | [9]; at 33.0 µM 98% | [9]; at 100.0 µM 96% | [10]; [18] 98% | [10]; at 50.0 µM 90.8% | [11]; at 33.0 µM 98% | [11]; [18] 98% | [11]; at 50.0 µM 91.8% | [11]; at 100.0 µM 94% | [12]; at 33.0 µM 94% | [12]; at 100.0 µM 96% | [13]; at 11.0 µM 84% | [13]; at 33.0 µM 97% | [13]; at 100.0 µM 96% | [14]; at 33.0 µM 98% | [14]; at 100.0 µM 96% | [15]; [18] 97% | [15]; at 50.0 µM 91.6% | [16]; at 33.0 µM 96% | [16]; at 100.0 µM 97%
